Screening results from PubChem BioAssay.
V-ATPase pH = alters yeast V-ATPase proton transport; response, % at 10 µM; S. cerevisiae, pHLuorin cytosolic pH fluorescence; 350,000 compounds, 0.37% hits; in the data active means response mostly above about 7.3%, no sharp cut-off; inactive means mostly below about 5.4%; further: actives read high
CRFBP-R2 block = blocks CRF-induced signaling of the CRF-BP/CRF-R2 complex; inhibition, % at 11.8 µM; 350,000 compounds, 0.59% hits; HEK293 CRF-R2/CRF-BP, CRF-induced calcium fluorescence;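 active means inhibition of the ligand-induced calcium signal above about 50% at the single tested concentration, limit read from the data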
NTR1 agonist = agonists of human neurotensin receptor NTR1; 330,000 compounds, 0.17% hits; NTR1-U2OS beta-arrestin-GFP spot imaging, agonist mode; activation, % at 20 µM; P30989;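 active means activation at or above 40% of the spot to cytoplasm intensity ratio, with at least 20 cells analyzed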;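 further: 0% = DMSO without peptide and 100% = 100 nM NTR1 peptide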
Target sequence (P30989 whole entry, looked up): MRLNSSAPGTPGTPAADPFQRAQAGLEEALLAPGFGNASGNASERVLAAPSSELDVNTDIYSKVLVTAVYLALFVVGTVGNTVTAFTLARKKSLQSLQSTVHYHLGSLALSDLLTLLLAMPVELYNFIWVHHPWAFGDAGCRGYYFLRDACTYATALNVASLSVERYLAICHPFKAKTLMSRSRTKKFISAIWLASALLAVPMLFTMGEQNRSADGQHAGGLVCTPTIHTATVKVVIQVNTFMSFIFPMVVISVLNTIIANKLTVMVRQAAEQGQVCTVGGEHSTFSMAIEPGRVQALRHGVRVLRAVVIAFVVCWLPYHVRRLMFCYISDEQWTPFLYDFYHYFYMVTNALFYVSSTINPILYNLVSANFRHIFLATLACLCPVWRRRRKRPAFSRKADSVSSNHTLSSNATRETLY
CRFR2-BP ag = CRF-BP/CRF-R2 complex agonism; HEK293 CRF-R2/CRF-BP, calcium dye fluorescence (FLIPR); percent of saturating CRF peptide response; activation, % at 13.2 µM; 350,000 compounds, 0.46% hits; AID 588473;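 active means activation of at least 50%, plus an integration ratio under a set limit after plate pattern correction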;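 further: plate controls were neutral control wells without compound for no effect and CRF at EC100 for full effect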
The depositor's hits bear a star; . = not tested or not shown. Rows were chosen to be rich in hits. Some 1.5% of all compounds tested hit in one or more screens of this group.

SMILES	V-ATPase pH	CRFBP-R2 block	NTR1 agonist	CRFR2-BP ag
Oc1ccc2nnc3c(Br)cnn3c2c1	0	-64	0	146*
Cc1cc(-c2cccs2)c2c(N)c(C(=O)c3ccc4c(c3)OCO4)sc2n1	-4	-197	1	109*
COc1ccc(N=Cc2c(O)n(-c3cccc(C)n3)c(=O)c3ccccc23)c(OC)c1	-5	-49	2	72*
COC(=O)/C=C1/S/C(=N/NC(=O)c2ccc(Cl)cc2Cl)NC1=O	2	51*	0	-2
Cc1cc(/C=C(/C#N)C(=O)O)c(C)n1-c1cccc2ccccc12	0	76*	0	-4
N#CC(C#N)=C1NC(N)=C(C#N)C(c2ccccc2)=C1C#N	3	.	-1	.
O=C(O)c1cccc(N/C(=N\S(=O)(=O)c2ccccc2)c2ccccc2)c1	1	84*	1	10
CCN1/C(=C/C=C/c2sc3ccccc3[n+]2CC)Sc2ccccc21	-2	2	-4	0
COc1ccc(Cc2nc(-c3ccc(Br)cc3)no2)cc1	6	5	2	0
NS(=O)(=O)c1ccc(NCCCn2ccnc2)c([N+](=O)[O-])c1	4	4	1	-1
CN1CCN(C(=O)CNC(=O)C23CC4CC(CC(C4)C2)C3)CC1	-1	-6	1	0
CN(C)c1ccc(NC(=O)COC(=O)Cn2nnc3ccccc32)cc1	2	93*	2	0
CCOC(=O)c1ccc(NC(=S)N2CCSC2c2ccc(OC)cc2)cc1 (stereo unspecified)	7	-48	9	37
CCc1nnc(NS(=O)(=O)c2ccc(N=Cc3c(C)[nH]n(-c4cccc(Cl)c4)c3=O)cc2)s1	0	51*	-2	-1
COCCn1c(SCC(=O)c2ccc3c(c2)OCCO3)nnc1-c1ccco1	3	98*	-2	0
CN1CCc2c(sc(NC(=O)c3ccc(S(=O)(=O)N4CCCC4)cc3)c2C(N)=O)C1	-3	-36	-3	28
COc1ccc(C(=O)NCC(=O)N2CCN(C(=O)c3ccco3)CC2)cc1	2	-286	1	316*
CCCCN1C(=O)/C(=C/C=C2\Oc3ccccc3N2CC)SC1=S	4	-365	.	287*
CCC1(c2ccc(F)cc2)NC(=O)N(CC(=O)c2cc(C)n(C3CC3)c2C)C1=O (stereo unspecified)	-2	-46	6	66*
Cc1ccc(/C=C(\CCC(=O)O)c2nc3ccccc3s2)cc1[N+](=O)[O-]	0	5	4	-1
N#Cc1ccc(N[C@@H]2CCN3C(=O)c4ccccc4[C@@H]3C[C@H]2O)cc1	4	-3	1	-5
Cc1c(C(=O)Nc2c(F)cccc2F)sc2ncn(CC(=O)N3CCCCC3)c(=O)c12	1	78*	0	-1
CCCC(=O)Nc1sc(C)c(-c2ccc(C(C)CC)cc2)c1C#N (stereo unspecified)	16*	-2	3	1
Nc1ccc(C(=O)N/N=C\c2cc(N=Nc3cccc4ccccc34)ccc2O)cc1	1	59*	-1	0
CCCOc1ccc(C2NC(=S)NC(C)=C2C(=O)c2ccccc2)cc1OC (stereo unspecified)	1	13	-2	-1
SMILES	V-ATPase pH	CRFBP-R2 block	NTR1 agonist	CRFR2-BP ag
CCOCCCN(CC(=O)NC1CCCC1)C(=O)C(=O)Nc1ccc2c(c1)OCCO2	3	97*	0	0
c1ccc(C(CN2CCCCC2)Oc2ccccn2)cc1 (stereo unspecified)	3	-4	.	3
Cc1ccc(C2/C=C\CC(NC(=O)OCC3c4ccccc4-c4ccccc43)CC(=O)N2Cc2ccccc2)cc1 (stereo unspecified)	6	-3	2	5
CN(C)c1ccc(C2C=C(c3ccc(Cl)cc3OC(F)F)Nc3ncnn32)cc1 (stereo unspecified)	4	-63	5	59*
Cc1nc(-n2nnc3ccccc32)c2c3c(sc2n1)CCCC3	0	23	2	0
O=[N+]([O-])c1cc(-c2ccccc2)cc([N+](=O)[O-])c1O	-1	65*	.	1
COC(=O)[C@H](Cc1c[nH]c2ccccc12)NC(=O)NCc1ccc(OC)cc1	0	-7	0	-2
O=Nc1c(O)n(Cc2c(Cl)cccc2Cl)c2ccccc12	0	-9	6	163*
Nc1nnc(SCC(=O)NNC(=O)c2ccccc2F)s1	-1	-5	-1	5
CCN(CC)c1ccc(S(=O)(=O)N2CCOCC2)cc1NC(=O)CSc1nncs1	1	0	0	-1
COc1ccc(S(=O)(=O)N2CCC(O)(c3ccc(Cl)cc3)CC2)cc1	-1	4	-2	0
C=CC[C@H](CC(=O)OC(C)(C)C)C(=O)OC[C@@H]1CCCN1C(=O)[C@@H](CC=C)CC(=O)NCCO	1	-1	-1	1
CCn1cc(C(=O)NCCCOC(C)C)c(=O)c2cc(S(=O)(=O)N3CCCC3)ccc21	-3	-4	-1	8
O=[N+]([O-])/C=C/c1c(OCc2ccccc2)ccc2ccccc12	4	.	61*	.
O=C(NCCc1cccc(C(F)(F)F)c1)C1CCC(=O)N(CCc2cccc(F)c2)C1 (stereo unspecified)	0	38	1	-2
CCN=C1SC(CC(N)=O)C(=O)N1CC (stereo unspecified)	0	18	3	1
N#Cc1sc(NCc2cccc(Cl)c2)nc1Cl	1	7	-1	-1
O=C1CC(c2cccc(F)c2)SC(N(c2ccccc2)c2ccccc2)=N1 (stereo unspecified)	6	85*	5	-1
CCN(CC)CCN(C(=O)CN1C(=O)c2ccccc2C1=O)c1nc2cc3c(cc2s1)OCO3	0	76*	0	1
C/C(CC(=O)Nc1ccc(F)cc1F)=N\NC(=O)C(=O)N1CCCCC1	.	.	-1	.
CCN1/C(=C/c2ccc3cc(C)ccc3[n+]2CC)Sc2ccccc21	4	-109	-5	155*
Cc1cc(C)n2nc(/C(C#N)=C/c3ccccc3)c(C#N)c2n1	4	99*	.	2
O=C(CSc1ccccc1)N(c1ccc(Br)cc1)c1nccs1	0	50*	3	0
CCCN1Cc2cccc(C(=O)NCc3cccs3)c2C1=O	-1	58*	0	1
CC(C)N1CCN(Cc2nc(-c3ccccc3)cs2)CC1CCO (stereo unspecified)	0	82*	0	-3
O=C1/C(=C\c2cc([N+](=O)[O-])ccc2O)SC(=S)N1Cc1ccc(Cl)cc1	1	-85	.	140*
CN(c1ccccc1)c1nc(N2CCCC2)nc(-n2ccnc2)n1	1	-23	8	2
Cn1nc([N+](=O)[O-])nc1Oc1ccc(C(C)(C)C)cc1	1	76*	3	-3
